Experimental data from PubChem BioAssay (NCATS).
Inconclusive results are not listed. Entries that show only a call come without a potency. The source made the active and inactive calls. The call rests on the fitted dose curve; in most records, active means well fitted inhibition curve with a large enough effect; inconclusive means small, poorly fitted or top-dose-only effect; inactive means no such curve, though single readings can be large or run the other way.

What follows are compounds tested against Retinaldehyde dehydrogenase 3 (Homo sapiens) (UniProt P47895) (assay: qHTS for Inhibitors of the Aldehyde Dehydrogenase Family (ALDH1A3) Primary screen (AID 2061315)). Settings: ALDH inhibition qHTS; series mostly up to 56 µM.

| SMILES | Potency |
| --- | --- |
| O=C(Cn1nc(-c2ccncc2)ccc1=O)NCCc1ccccc1 | inactive |
| CC(C)(C)OC(=O)N1CCN(c2ccc(NCc3cc(-c4ccc(C#N)cc4)co3)cc2)CC1 | inactive |
| Cc1ccccc1NC(=O)CN1C(=O)N/C(=C\c2cn(-c3cccc(C(=O)O)c3)cn2)C1=O | inactive |
| CCN(Cc1cccs1)c1ncnc2ccc(-c3ccc4c(c3)OCO4)cc12 | inactive |
| O=C(NCc1ccc(Oc2ccccc2)cc1)c1nc(-c2cc(Br)c(O)c(Br)c2)no1 | inactive |
| Cc1cccc(N2CCN(C(=S)Nc3cc(C)ccn3)CC2)c1 | inactive |
| Cc1c(C(=O)O)[nH]c2c1C(=O)CC(c1ccco1)C2 (configuration not stated) | inactive |
| O=C(NC1CCCc2c1cnn2CCO)c1ccccn1 (configuration not stated) | inactive |
| C=C1C(=O)O[C@H]2C1[C@H](OC(=O)/C(=C/CO)COC(=O)/C(C)=C/CO)CC(=C)[C@@H]1CC(=O)[C@@H](C)[C@@H]12 (some centres not stated) | inactive |
| O=C1CCCC2=C1C(c1ccccc1I)N=C(Nc1nc3ccccc3o1)N2 (configuration not stated) | inactive |
| Clc1nc(CN2CCOCC2)nc2sc3c(c12)CCC3 | inactive |
| COc1ccc(C2c3ccc(OCc4ccccc4)cc3Oc3ncn(CCN4CCOCC4)c(=N)c32)cc1OC (configuration not stated) | inactive |
| N#Cc1c(-c2ccc(-c3ccccc3)cc2)no[n+]1[O-] | inactive |
| CN(C)c1cccc(-c2nnc(N3CCC(C(N)=O)CC3)s2)c1 | inactive |
| CC(C)c1cccc(-n2cnc3cc(C(=O)N4CCCCC4)ccc32)c1 | inactive |
| O=c1c2ccccc2nc2sc(NCc3ccc(Sc4ccccc4)cc3)nn12 | inactive |
| c1csc(CNc2ncnc3cc(-c4ccc5c(c4)OCO5)ccc23)c1 | inactive |
| NC(=O)c1cccc(-c2cc(O)cc(OC(=O)NC3CCCCC3)c2)c1 | inactive |
| N#Cc1nc(-c2cccc3ccccc23)oc1Nc1ccccc1 | inactive |
| CCOc1cccc(-c2cc(-c3n[nH]c(=S)n3CC)c3ccccc3n2)c1 | inactive |
| Cc1ccc(NS(=O)(=O)c2cc3c(cc2-c2ccsc2)NC(=O)CO3)cc1C | inactive |
| CC(=O)Nc1sc2c(c1-c1cc3ccccc3s1)CCNC2 | inactive |
